From PubChem BioAssay (NCATS)
Results filed as inconclusive are left out. Where a call stands in place of a potency, no number is given. Activity calls are given as the source filed them. The call rests on the fitted dose curve; in most records, active means well fitted inhibition curve with a large enough effect; inconclusive means small, poorly fitted or top-dose-only effect; inactive means no such curve, though single readings can be large or run the other way.

Experiments:
[1] = system: Zika virus NS2B-NS3 protease (unlinked complex); assay: Primary screen GU Rhodamine qHTS for Zika virus inhibitors: Unlinked NS2B-NS3 protease assay (AID 1347159); further: nearly all actives have a fitted effect of over 60% in size
Outline: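 Buffer 10 mM Tris-HCl pH 8.0, 0.01% Tween 20. Unlinked protease 25 nM; compound preincubation 15 min, RT, protected from light. Substrate Rhod110, 1.5 microM; ~15% conversion in 15 min.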

[2] = system: Zika virus NS2B-NS3 protease (linked construct); assay: Primary screen NINDS Rhodamine qHTS for Zika virus inhibitors (AID 1347160); further: nearly all actives have a fitted effect of over 55% in size
Outline: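 Aprotinin served as in-plate control. Conditions: 25 nM linked NS2B-NS3, pH 8.0 Tris buffer, titrated compounds, 15 min preincubation and 15 min reaction with 1.5 microM Rhod110 substrate at room temperature.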

| Structure (SMILES) | Potency [1] | Potency [2] |
| --- | --- | --- |
| Cc1onc(-c2ccccc2)c1C(=O)N1CCN(c2ccc([N+](=O)[O-])cc2Cl)CC1 | inactive | inactive |
| CC1(C(=O)Nc2ccc(F)nc2)CCCN1c1nc(Nc2cc(C3CC3)[nH]n2)c2cccn2n1 (stereo unspecified) | inactive | inactive |
| Cc1cc(-c2nc(-c3ccc(OC(F)(F)F)cc3)no2)nn1Cc1ccnc(N2CCN(C3CC3)CC2)c1 | inactive | inactive |
